Inconclusive results are not listed. Calls of active or inactive are those of the source. The calls were made as follows, unless noted: active = hit-call score of the fitted dose curve at least 0.9, where 1 is the maximum; inconclusive = response in the unintended direction; inactive = score below 0.9.
What was measured:
[1] = ATG_TGFb_CIS: Attagene CIS-FACTORIAL HepG2 Assay for human Transforming Growth Factor (TGF) (AID 2282967; active = hit-call score of the fitted dose curve at least 0.9, where 1 is the maximum; inactive = score below 0.9); conditions: HepG2 Attagene CIS TGFb reporter, mRNA transcription; actives raise or lower the signal
Outline: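 HepG2 cells transiently transfected with cis-promoter-driven multiple reporter units measure endogenous TF activity; reporter mRNA quantified at 24 h by RT-PCR, FAM labeling, HpaI digestion and capillary electrophoresis. Bidirectional fit vs DMSO.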

[2] = ATG_VDRE_CIS: Attagene CIS-FACTORIAL HepG2 Assay for human Vitamin D Receptor Element (VDRE) (AID 2282968; active = hit-call score of the fitted dose curve at least 0.9, where 1 is the maximum; inactive = score below 0.9); conditions: HepG2 VDRE cis-reporter transcription, actives raise or lower the signal
Outline: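 Compounds were applied for 24 h to HepG2 cells transfected with promoter-regulated reporter units. Total RNA was reverse-transcribed, and reporter amplicons were fluorescently labelled and sized by capillary electrophoresis.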

[3] = molecular target: Nuclear receptor subfamily 1 group I member 3 (Homo sapiens) (UniProt Q14994); experiment: ATG_CAR_TRANS: Attagene TRANS-FACTORIAL HepG2 Assay for human Constitutive Androstane Receptor (CAR) (AID 2282969); conditions: HepG2 Attagene TRANS-FACTORIAL CAR reporter;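 also: activators raise reporter mRNA above DMSO so AC50 marks induction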
Chain of Nuclear receptor subfamily 1 group I member 3 (Homo sapiens) (Q14994 whole entry, looked up, the tested form may be a part): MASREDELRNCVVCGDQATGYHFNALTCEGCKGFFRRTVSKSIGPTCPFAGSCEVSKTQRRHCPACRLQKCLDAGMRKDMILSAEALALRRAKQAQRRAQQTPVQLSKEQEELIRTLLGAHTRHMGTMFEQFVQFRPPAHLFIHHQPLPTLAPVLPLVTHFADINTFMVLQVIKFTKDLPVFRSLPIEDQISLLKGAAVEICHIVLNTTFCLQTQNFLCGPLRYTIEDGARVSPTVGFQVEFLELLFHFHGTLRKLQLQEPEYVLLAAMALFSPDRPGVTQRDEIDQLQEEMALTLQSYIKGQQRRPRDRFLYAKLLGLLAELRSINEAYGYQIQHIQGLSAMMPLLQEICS
Outline: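 Transiently transfected HepG2, multiplex TRANS reporters (CAR-Gal4 chimera driving GAL4-UAS reporter). 24 h dosing. Readout: reporter transcript by RT-PCR + capillary electrophoresis, fluorescence intensity; positive direction vs DMSO.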

[4] = molecular target: Estrogen receptor (Homo sapiens) (UniProt P03372); experiment: ATG_ERa_TRANS: Attagene TRANS-FACTORIAL HepG2 Assay for human Estrogen Receptor alpha (ERa) (AID 2282970); conditions: HepG2 Attagene TRANS ERa GAL4 reporter, mRNA
Chain of Estrogen receptor (Homo sapiens) (P03372 whole entry, looked up, the tested form may be a part): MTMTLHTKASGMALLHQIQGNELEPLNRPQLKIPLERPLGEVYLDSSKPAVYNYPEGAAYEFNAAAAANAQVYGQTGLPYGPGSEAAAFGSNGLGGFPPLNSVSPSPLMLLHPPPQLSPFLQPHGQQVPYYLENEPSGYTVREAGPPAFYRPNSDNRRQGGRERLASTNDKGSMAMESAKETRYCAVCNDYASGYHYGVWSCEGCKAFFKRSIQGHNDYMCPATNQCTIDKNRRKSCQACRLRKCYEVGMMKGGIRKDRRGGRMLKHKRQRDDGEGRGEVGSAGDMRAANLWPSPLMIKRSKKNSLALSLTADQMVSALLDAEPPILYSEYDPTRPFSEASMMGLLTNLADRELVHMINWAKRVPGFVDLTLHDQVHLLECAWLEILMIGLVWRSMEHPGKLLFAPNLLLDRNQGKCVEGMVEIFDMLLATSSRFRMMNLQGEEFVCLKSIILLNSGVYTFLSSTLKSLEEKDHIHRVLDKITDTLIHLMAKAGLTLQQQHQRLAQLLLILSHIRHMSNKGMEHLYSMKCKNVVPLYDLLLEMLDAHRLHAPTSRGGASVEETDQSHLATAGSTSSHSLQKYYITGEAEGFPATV
Outline: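 Reporter mRNA induction after 24 hours, detected by fluorescent RT-PCR and capillary electrophoresis, gives the read-out. Cells are HepG2 transiently transfected with GAL4-UAS reporter transcription units responding to chimeric NR-Gal4. Activity is taken as gain of signal over DMSO baseline.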

[5] = molecular target: Steroid hormone receptor ERR1 (Homo sapiens) (UniProt P11474); experiment: ATG_ERRa_TRANS: Attagene TRANS-FACTORIAL HepG2 Assay for human Estrogen-Related Receptor alpha (ERRa) (AID 2282971); conditions: HepG2 Attagene TRANS reporter, ERRa transactivation
Chain of Steroid hormone receptor ERR1 (Homo sapiens) (P11474 whole entry, looked up, the tested form may be a part): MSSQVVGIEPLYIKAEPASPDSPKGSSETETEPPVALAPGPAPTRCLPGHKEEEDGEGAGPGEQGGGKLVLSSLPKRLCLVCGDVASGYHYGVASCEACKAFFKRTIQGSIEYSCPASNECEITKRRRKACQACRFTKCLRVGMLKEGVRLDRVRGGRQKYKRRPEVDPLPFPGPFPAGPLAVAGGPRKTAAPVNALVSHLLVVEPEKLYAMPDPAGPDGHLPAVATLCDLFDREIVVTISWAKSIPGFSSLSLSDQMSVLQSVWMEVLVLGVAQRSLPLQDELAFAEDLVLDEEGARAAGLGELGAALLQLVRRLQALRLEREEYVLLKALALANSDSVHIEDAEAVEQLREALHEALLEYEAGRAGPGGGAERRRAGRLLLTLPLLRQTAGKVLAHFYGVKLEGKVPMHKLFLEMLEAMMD
Outline: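 Transfected HepG2, 24 h dosing, ERRa-Gal4 chimera driving GAL4-UAS reporter. Readout: reporter mRNA via RT-PCR plus capillary electrophoresis (fluorescence). Positive direction vs DMSO control.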

[6] = molecular target: X-box-binding protein 1 (Homo sapiens) (UniProt P17861); experiment: ATG_Xbp1_CIS: Attagene CIS-FACTORIAL HepG2 Assay for human X-box Binding Protein 1 (XBP1) (AID 2282972; active = hit-call score of the fitted dose curve at least 0.9, where 1 is the maximum; inactive = score below 0.9); conditions: HepG2 XBP1 cis-element reporter, Attagene multiplex; actives raise or lower the signal
Chain of X-box-binding protein 1 (Homo sapiens) (P17861 whole entry, looked up): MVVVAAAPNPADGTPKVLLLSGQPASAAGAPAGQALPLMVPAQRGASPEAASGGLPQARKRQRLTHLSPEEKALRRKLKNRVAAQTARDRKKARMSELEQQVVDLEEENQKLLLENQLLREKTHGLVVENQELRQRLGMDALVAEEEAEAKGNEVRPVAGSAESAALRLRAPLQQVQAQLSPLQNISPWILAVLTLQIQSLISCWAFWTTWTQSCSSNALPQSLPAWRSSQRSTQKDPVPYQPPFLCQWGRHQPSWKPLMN
Outline: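 Reporter transcripts were quantified by RT-PCR with fluorescent primer extension and capillary electrophoresis after 24 h chemical exposure. Cells: transiently transfected HepG2 carrying cis-regulated reporter constructs; data fitted bidirectionally relative to DMSO.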

[7] = ATG_M_19_TRANS: Attagene TRANS-FACTORIAL HepG2 Assay for M19 Transcription Factor (Internal Marker) (AID 2282974); conditions: HepG2 Attagene TRANS-FACTORIAL M19 internal marker reporter
Outline: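 HepG2 cells transiently transfected with multiple GAL4-UAS reporter transcription units were exposed to chemicals for 24 h. Reporter mRNA was read by RT-PCR, 6-FAM primer extension, HpaI digestion and capillary electrophoresis; gain of signal fitted relative to DMSO.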

[8] = ATG_GAL4_TRANS: Attagene TRANS-FACTORIAL HepG2 Assay for GAL4 (Internal Marker) (AID 2282976); conditions: HepG2 Attagene TRANS GAL4 internal marker reporter
Outline: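 RT-PCR/capillary electrophoresis readout of reporter mRNA. HepG2, transient MRTU transfection (GAL4-UAS reporters), 24 h compound exposure. Background-control endpoint, positive direction vs DMSO baseline.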

[9] = molecular target: Oxysterols receptor LXR-alpha (Homo sapiens) (UniProt Q13133); experiment: ATG_LXRa_TRANS: Attagene TRANS-FACTORIAL HepG2 Assay for human Liver X Receptor alpha (LXRa) (AID 2282980); conditions: HepG2 Attagene TRANS reporter, LXRa transactivation
Chain of Oxysterols receptor LXR-alpha (Homo sapiens) (Q13133 whole entry, looked up, the tested form may be a part): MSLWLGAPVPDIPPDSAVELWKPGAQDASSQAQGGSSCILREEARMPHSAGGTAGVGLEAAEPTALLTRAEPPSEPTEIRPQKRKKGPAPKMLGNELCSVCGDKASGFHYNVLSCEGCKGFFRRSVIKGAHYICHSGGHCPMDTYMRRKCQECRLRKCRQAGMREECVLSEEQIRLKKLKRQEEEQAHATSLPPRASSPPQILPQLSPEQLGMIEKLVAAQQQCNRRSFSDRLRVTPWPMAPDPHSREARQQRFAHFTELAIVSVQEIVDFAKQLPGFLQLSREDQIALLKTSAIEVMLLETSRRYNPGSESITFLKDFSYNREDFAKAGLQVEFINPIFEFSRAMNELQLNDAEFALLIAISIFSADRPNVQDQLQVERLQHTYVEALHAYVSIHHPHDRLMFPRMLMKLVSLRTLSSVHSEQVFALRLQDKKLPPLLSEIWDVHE
Outline: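 Read-out: reporter transcript levels by RT-PCR plus capillary electrophoresis, fluorescence intensity. Transiently transfected HepG2, exogenous NR-GAL4 chimera, GAL4-UAS reporters; 24 h compound exposure. Activity = increase over DMSO negative control.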

[10] = ATG_M_06_TRANS: Attagene TRANS-FACTORIAL HepG2 Assay for M06 Transcription Factor (Internal Marker) (AID 2282983); conditions: HepG2 Attagene TRANS M06 internal marker reporter
Outline: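 Read-out: fluorescent reporter cDNA fragments resolved by capillary electrophoresis after RT-PCR and HpaI cut. Source cells were HepG2 carrying transfected multi-reporter GAL4 constructs, dosed 24 h. Increase over DMSO control analysed.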

[11] = ATG_M_32_TRANS: Attagene TRANS-FACTORIAL HepG2 Assay for M32 Transcription Factor (Internal Marker) (AID 2282984); conditions: HepG2 Attagene TRANS M32 internal marker reporter;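 also: transcript level of a background control reporter unit measured by RT-PCR and capillary electrophoresis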
Outline: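 Internal-marker readout from a multiplexed transcription reporter panel. HepG2 cells were transfected with GAL4-UAS reporter units, treated 24 hours, and reporter transcript levels determined by fluorescence after RT-PCR and capillary separation.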

[12] = molecular target: Nuclear receptor subfamily 4 group A member 2 (Homo sapiens) (UniProt P43354); experiment: ATG_NURR1_TRANS: Attagene TRANS-FACTORIAL HepG2 Assay for human Nuclear Receptor Related Protein 1 (NURR1) (AID 2282985); conditions: HepG2 Attagene TRANS reporter, mRNA readout
Chain of Nuclear receptor subfamily 4 group A member 2 (Homo sapiens) (P43354 whole entry, looked up): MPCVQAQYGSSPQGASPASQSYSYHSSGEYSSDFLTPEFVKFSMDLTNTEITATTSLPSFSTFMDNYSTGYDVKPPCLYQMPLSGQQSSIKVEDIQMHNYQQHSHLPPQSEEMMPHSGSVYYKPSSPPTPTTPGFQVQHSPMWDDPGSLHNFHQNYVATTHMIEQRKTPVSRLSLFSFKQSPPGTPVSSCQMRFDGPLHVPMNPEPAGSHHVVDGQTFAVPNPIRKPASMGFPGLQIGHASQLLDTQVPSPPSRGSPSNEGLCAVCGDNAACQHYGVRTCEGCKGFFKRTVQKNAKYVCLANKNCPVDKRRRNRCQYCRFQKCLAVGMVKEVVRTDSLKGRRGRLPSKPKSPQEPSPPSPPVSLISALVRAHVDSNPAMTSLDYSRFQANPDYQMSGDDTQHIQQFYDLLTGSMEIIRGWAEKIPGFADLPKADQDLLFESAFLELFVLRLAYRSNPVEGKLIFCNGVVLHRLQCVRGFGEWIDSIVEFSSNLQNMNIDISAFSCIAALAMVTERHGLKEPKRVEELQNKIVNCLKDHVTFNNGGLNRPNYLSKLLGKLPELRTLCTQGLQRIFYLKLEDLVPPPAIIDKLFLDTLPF
Outline: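 Endpoint: reporter mRNA increase relative to DMSO. HepG2 cells transfected with reporter units, treated 24 h; RNA processed by RT-PCR, labelling, HpaI digestion and capillary electrophoresis.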

[13] = molecular target: Transcriptional activator Myb (Homo sapiens) (UniProt P10242); experiment: ATG_Myb_CIS: Attagene CIS-FACTORIAL HepG2 Assay for human Myeloblastosis (Myb) Proto-Oncogene Transcription Factor (AID 2282986; active = hit-call score of the fitted dose curve at least 0.9, where 1 is the maximum; inactive = score below 0.9); conditions: HepG2 Attagene CIS-FACTORIAL Myb reporter transcription; actives raise or lower the signal
Chain of Transcriptional activator Myb (Homo sapiens) (P10242 whole entry, looked up): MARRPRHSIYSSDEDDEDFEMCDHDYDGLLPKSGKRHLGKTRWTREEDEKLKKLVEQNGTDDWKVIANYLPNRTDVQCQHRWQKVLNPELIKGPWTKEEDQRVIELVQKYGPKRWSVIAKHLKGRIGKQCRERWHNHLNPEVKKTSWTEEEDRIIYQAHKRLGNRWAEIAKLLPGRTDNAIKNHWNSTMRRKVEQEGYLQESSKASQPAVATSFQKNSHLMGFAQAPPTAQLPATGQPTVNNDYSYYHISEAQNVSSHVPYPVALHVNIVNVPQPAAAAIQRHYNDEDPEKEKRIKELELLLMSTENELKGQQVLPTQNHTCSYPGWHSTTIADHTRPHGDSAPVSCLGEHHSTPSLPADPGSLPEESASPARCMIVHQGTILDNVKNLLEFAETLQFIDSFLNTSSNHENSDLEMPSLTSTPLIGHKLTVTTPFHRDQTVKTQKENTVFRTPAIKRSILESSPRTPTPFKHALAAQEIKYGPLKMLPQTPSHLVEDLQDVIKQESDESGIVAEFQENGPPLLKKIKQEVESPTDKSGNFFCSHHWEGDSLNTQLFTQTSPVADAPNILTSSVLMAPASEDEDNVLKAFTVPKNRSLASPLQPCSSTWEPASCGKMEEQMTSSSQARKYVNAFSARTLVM
Outline: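 HepG2 cells were transiently transfected with cis-regulated multiple reporter transcription units reflecting endogenous Myb activity, then exposed to compound for 24 hours. Reporter mRNA was measured by RT-PCR with capillary electrophoresis; bidirectional fitting versus DMSO baseline.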

[14] = molecular target: Nuclear respiratory factor 1 (Homo sapiens) (UniProt Q16656); experiment: ATG_NRF1_CIS: Attagene CIS-FACTORIAL HepG2 Assay for human Nuclear Respiratory Factor 1 (NRF1) Orphan Gene (AID 2282987; active = hit-call score of the fitted dose curve at least 0.9, where 1 is the maximum; inactive = score below 0.9); conditions: HepG2 NRF1 cis-element reporter, Attagene multiplex; actives raise or lower the signal
Chain of Nuclear respiratory factor 1 (Homo sapiens) (Q16656 whole entry, looked up): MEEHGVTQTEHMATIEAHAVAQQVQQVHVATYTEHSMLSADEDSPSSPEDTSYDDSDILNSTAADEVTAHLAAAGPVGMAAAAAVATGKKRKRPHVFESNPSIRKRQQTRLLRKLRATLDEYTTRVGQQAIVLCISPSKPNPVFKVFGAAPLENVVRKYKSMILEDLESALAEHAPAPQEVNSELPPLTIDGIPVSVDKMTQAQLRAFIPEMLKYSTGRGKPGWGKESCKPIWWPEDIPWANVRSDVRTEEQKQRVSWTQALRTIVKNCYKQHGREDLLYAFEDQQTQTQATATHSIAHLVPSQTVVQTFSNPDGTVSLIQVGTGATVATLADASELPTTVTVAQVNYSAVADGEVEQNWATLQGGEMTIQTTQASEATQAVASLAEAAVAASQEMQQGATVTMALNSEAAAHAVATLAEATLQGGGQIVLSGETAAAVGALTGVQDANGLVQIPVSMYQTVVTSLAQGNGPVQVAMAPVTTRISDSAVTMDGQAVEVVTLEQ
Outline: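 HepG2 cells transiently transfected with multiple reporter transcription units under cis-regulatory promoter control, so endogenous transcription-factor activity is read. After 24 h compound exposure, reporter mRNA quantified by RT-PCR, fluorescent labelling, HpaI digestion and capillary electrophoresis; bidirectional fitting versus DMSO.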

[15] = molecular target: Glucocorticoid receptor (Homo sapiens) (UniProt P04150); experiment: ATG_GR_TRANS: Attagene TRANS-FACTORIAL HepG2 Assay for human Glucocorticoid Receptor (GR) (AID 2282978); conditions: HepG2 Attagene TRANS GR reporter, mRNA transcription;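 also: activators score as hits since higher reporter transcript over DMSO is fitted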
Outline: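 HepG2 cells transiently transfected with multiplexed reporter units in which chimeric NR-GAL4 proteins drive GAL4-UAS reporters; 24 h compound exposure. Reporter mRNA measured by RT-PCR, 6-FAM labelling, HpaI digestion and capillary electrophoresis; gain-of-signal fitted versus DMSO.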

[16] = molecular target: Hepatocyte nuclear factor 4-alpha (Homo sapiens) (UniProt P41235); experiment: ATG_HNF4a_TRANS: Attagene TRANS-FACTORIAL HepG2 Assay for human Hepatocyte Nuclear Factor 4 alpha (HNF4a) (AID 2282982); conditions: HepG2 HNF4a transactivation reporter, mRNA readout
Chain of Hepatocyte nuclear factor 4-alpha (Homo sapiens) (P41235 whole entry, looked up, the tested form may be a part): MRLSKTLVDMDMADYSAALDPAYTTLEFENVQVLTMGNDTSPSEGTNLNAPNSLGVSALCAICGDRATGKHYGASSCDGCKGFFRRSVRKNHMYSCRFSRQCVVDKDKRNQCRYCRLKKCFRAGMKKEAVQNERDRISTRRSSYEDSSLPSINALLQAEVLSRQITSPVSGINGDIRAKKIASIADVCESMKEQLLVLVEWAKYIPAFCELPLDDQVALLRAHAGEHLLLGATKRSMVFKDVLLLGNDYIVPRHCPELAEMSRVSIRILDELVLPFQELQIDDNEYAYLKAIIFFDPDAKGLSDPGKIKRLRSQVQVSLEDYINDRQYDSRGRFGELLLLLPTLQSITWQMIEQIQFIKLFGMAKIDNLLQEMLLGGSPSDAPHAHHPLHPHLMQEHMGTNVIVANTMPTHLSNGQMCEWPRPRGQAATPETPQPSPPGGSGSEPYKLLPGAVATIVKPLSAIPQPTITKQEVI
Outline: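 Endpoint reflects transcriptional activation of a GAL4-UAS reporter by an HNF4a-GAL4 chimera in transfected HepG2 cells, 24 h post-dosing. Fluorescence from RT-PCR products separated by capillary electrophoresis; DMSO baseline.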

[17] = molecular target: Estrogen-related receptor gamma (Homo sapiens) (UniProt P62508); experiment: ATG_ERRg_TRANS: Attagene TRANS-FACTORIAL HepG2 Assay for human Estrogen-Related Receptor gamma (ERRg) (AID 2282977); conditions: HepG2 Attagene TRANS reporter, ERRg transactivation;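 also: hits increase reporter signal over DMSO so potencies reflect activators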
Outline: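 Induction of reporter transcripts through a chimeric NR-Gal4 protein is quantified in transfected human HepG2 liver cells after 24 h chemical exposure, using RT-PCR with capillary electrophoresis detection and DMSO as baseline.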

[18] = molecular target: Bile acid receptor (Homo sapiens) (UniProt Q96RI1); experiment: ATG_FXR_TRANS: Attagene TRANS-FACTORIAL HepG2 Assay for Farnesoid X Receptor (FXR) (AID 2282979); conditions: HepG2 Attagene TRANS FXR-GAL4 reporter transcription;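 also: hits raise reporter mRNA above DMSO so AC50 marks FXR activation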
Outline: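 Read-out: fluorescent reporter transcripts quantified by capillary electrophoresis after RT-PCR of total RNA. Source cells were HepG2 transiently carrying chimeric NR-GAL4 plus GAL4-UAS reporter units, dosed 24 h. Activity fitted upward relative to DMSO baseline.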

[19] = molecular target: Oxysterols receptor LXR-beta (Homo sapiens) (UniProt P55055); experiment: ATG_LXRb_TRANS: Attagene TRANS-FACTORIAL HepG2 Assay for human Liver X Receptor beta (LXRb) (AID 2282981); conditions: HepG2 Attagene TRANS GAL4-LXRb reporter, mRNA
Chain of Oxysterols receptor LXR-beta (Homo sapiens) (P55055 whole entry, looked up, the tested form may be a part): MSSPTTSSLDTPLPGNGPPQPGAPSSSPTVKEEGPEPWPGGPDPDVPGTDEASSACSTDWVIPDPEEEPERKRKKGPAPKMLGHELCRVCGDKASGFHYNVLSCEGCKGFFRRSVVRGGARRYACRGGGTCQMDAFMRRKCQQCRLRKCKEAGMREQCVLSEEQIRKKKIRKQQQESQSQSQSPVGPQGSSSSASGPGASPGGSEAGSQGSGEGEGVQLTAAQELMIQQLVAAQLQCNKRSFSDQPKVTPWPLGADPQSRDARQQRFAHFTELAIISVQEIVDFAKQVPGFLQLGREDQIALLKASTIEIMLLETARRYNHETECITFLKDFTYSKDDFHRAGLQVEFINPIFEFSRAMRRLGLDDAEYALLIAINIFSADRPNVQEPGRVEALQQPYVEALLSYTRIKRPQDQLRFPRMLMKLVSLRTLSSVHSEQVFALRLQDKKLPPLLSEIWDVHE
Outline: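 Multiplexed reporter assay, HepG2, 24 h dosing. Fluorescence of labelled RT-PCR products after capillary electrophoresis gives transcript level; positive fitting direction relative to DMSO.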

Measured: AC50

Cc1cc(C)c(C)c(O)c1
not listed: [15] | [16] | [17] | [18] | [19]
inactive: all other assays above

C=C[Si](OC(C)=O)(OC(C)=O)OC(C)=O
inactive: [1] | [3] | [6] | [7] | [8] | [9] | [11] | [13] | [14]

CCCCCCCC/C=C\CCCCCCCC(=O)OCCO
not listed: [3] | [4] | [5] | [8] | [9] | [17] | [18] | [19]
inactive: all other assays above

Nc1ccc(-c2ccc(F)cc2)cc1
inactive: [1] | [2] | [6] | [7] | [17] | [18] | [16] | [11] | [13] | [14]
active: [4] 26.9 µM

C=CC(=O)OCCOC1C2CCC1C1CC=CC12 (stereo not drawn)
inactive: [1] | [2] | [6] | [7] | [8] | [19] | [13] | [14]

[Cl][Nd]([Cl])[Cl]
inactive: [1] | [2] | [5] | [6] | [7] | [16] | [11] | [12] | [13] | [14]

COc1ccc(-c2coc3cc(O)ccc3c2=O)cc1
active: [4] 1.21 µM
not listed: [3] | [5] | [7] | [8] | [17] | [18]
inactive: all other assays above

Cc1ccc(C(C)(C)C)cc1
not listed: [4] | [5] | [8] | [9] | [15] | [16] | [17] | [18]
inactive: all other assays above

CCN(CC)c1ccc(C(=O)c2ccccc2C(=O)O)c(O)c1
active: [2] 1.7 µM
inactive: [1] | [6] | [9] | [16] | [10] | [11] | [13]

CCOCC(=O)O
inactive: [1] | [2] | [5] | [6] | [7] | [9] | [13] | [14]

— PubChem BioAssay (EPA / NIEHS)
